# Legend:
# [1] = molecular target: High affinity nerve growth factor receptor (Homo sapiens) (UniProt P04629); details: at 1 µM;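 also: each value is the mean percent inhibition of TRKA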
# [2] = molecular target: BDNF/NT-3 growth factors receptor (Homo sapiens) (UniProt Q16620); details: at 0.1 µM
# [3] = molecular target: BDNF/NT-3 growth factors receptor (Homo sapiens) (UniProt Q16620); details: at 1 µM
# [4] = molecular target: NT-3 growth factor receptor (Homo sapiens) (UniProt Q16288); details: at 0.1 µM
# [5] = molecular target: NT-3 growth factor receptor (Homo sapiens) (UniProt Q16288); details: at 1 µM
# [6] = molecular target: T1, Tyrosine-protein kinase TXK (Homo sapiens) (UniProt P42681); details: at 0.1 µM
# T1 sequence (whole entry): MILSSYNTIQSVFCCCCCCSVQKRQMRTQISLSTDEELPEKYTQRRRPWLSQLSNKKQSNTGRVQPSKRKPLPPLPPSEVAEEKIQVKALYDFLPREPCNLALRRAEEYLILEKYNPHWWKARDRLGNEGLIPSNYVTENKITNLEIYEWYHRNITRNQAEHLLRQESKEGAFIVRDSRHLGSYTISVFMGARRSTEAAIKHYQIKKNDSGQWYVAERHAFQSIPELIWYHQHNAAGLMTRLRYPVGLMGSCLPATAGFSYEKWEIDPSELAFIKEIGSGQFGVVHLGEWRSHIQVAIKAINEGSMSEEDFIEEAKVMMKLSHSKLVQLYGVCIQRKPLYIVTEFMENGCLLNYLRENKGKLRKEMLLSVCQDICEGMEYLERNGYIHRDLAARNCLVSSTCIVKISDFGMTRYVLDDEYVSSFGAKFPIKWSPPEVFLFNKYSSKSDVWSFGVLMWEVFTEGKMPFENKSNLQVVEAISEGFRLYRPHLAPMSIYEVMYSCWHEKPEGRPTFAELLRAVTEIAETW
# [7] = molecular target: T1, Tyrosine-protein kinase TXK (Homo sapiens); details: at 1 µM
# [8] = molecular target: Non-receptor tyrosine-protein kinase TYK2 (Homo sapiens) (UniProt P29597); details: at 0.1 µM;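 also: each value is a mean of the inhibition readings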
# [9] = molecular target: T2, Dual specificity protein kinase TTK (Homo sapiens) (UniProt P33981); details: at 1 µM;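 also: reported figures are mean TTK inhibition at 1 µM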
# T2 sequence (whole entry): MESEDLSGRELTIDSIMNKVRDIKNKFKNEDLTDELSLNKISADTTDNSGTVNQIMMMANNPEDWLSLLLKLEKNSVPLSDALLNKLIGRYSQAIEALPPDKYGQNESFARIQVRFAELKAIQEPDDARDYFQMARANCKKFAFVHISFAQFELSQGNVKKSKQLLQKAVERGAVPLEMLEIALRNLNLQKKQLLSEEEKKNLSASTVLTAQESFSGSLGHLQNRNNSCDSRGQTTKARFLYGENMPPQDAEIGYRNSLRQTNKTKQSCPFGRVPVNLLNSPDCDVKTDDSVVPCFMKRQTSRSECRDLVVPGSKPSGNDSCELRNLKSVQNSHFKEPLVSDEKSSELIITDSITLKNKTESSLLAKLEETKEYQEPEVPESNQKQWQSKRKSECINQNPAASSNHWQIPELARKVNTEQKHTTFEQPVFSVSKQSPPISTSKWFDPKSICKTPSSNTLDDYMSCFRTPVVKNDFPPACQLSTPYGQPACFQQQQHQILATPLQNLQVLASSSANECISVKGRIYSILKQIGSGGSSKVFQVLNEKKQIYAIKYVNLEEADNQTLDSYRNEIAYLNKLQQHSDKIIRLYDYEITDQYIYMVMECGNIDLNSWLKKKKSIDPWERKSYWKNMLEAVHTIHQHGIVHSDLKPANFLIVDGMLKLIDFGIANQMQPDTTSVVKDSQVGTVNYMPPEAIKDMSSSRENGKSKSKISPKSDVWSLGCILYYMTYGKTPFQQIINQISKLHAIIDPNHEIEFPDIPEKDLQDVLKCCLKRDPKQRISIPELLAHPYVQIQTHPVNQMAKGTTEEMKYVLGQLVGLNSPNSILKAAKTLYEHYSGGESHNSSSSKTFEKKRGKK
# [10] = molecular target: T3, Aurora kinase A (Homo sapiens) (UniProt O14965); details: at 0.1 µM
# T3 sequence (whole entry): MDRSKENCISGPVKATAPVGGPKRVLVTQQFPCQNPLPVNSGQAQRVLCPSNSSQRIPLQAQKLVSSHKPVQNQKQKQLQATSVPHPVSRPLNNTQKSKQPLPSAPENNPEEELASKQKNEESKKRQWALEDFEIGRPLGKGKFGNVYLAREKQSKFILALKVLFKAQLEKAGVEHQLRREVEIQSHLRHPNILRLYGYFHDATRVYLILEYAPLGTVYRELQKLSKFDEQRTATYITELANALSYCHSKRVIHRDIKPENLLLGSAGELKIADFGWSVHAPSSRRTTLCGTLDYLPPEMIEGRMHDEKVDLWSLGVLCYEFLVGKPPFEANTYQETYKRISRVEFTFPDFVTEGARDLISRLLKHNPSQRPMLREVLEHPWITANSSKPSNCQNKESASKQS
# [11] = molecular target: T3, Aurora kinase A (Homo sapiens); details: at 1 µM
# [12] = molecular target: Aurora kinase B (Homo sapiens) (UniProt Q96GD4); details: at 0.1 µM
# [13] = molecular target: Aurora kinase B (Homo sapiens) (UniProt Q96GD4); details: at 1 µM
# [14] = molecular target: T4, Aurora kinase C (Homo sapiens) (UniProt Q9UQB9); details: at 0.1 µM
# T4 sequence (whole entry): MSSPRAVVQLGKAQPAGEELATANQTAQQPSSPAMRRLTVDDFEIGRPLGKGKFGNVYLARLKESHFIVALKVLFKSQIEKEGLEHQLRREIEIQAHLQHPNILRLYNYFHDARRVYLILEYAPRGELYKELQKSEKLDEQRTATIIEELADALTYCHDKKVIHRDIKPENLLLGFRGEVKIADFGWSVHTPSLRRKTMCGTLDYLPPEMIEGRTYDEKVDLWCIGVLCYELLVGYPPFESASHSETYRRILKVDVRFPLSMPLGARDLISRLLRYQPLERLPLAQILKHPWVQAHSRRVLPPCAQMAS
# [15] = molecular target: T4, Aurora kinase C (Homo sapiens); details: at 1 µM
# [16] = molecular target: Serine/threonine-protein kinase 10 (Homo sapiens) (UniProt O94804); details: at 0.1 µM
# [17] = molecular target: Serine/threonine-protein kinase 10 (Homo sapiens) (UniProt O94804); details: at 1 µM
# [18] = molecular target: T5, Mitogen-activated protein kinase kinase kinase kinase 2 (Homo sapiens) (UniProt Q12851); details: at 0.1 µM
# T5 sequence (whole entry): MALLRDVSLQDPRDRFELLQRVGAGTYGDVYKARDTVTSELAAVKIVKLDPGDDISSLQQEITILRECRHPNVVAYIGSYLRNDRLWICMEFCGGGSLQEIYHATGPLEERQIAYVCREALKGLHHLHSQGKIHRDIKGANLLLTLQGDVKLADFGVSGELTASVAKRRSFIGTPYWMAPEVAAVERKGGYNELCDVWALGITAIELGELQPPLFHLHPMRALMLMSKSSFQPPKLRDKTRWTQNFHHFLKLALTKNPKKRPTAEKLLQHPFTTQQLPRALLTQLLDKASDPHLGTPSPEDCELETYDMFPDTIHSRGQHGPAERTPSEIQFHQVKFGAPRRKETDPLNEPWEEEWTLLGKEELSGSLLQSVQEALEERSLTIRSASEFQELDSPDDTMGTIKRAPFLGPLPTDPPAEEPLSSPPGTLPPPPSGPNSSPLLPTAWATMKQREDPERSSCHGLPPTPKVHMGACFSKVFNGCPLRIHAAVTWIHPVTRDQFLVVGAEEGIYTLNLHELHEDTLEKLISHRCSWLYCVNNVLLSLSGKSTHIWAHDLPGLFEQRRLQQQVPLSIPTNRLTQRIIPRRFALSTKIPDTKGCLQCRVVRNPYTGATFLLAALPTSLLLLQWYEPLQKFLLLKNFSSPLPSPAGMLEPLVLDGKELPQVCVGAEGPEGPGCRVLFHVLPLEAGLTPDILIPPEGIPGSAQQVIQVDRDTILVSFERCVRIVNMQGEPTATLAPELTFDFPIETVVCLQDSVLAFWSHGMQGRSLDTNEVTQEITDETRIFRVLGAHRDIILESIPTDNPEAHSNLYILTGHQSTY
# [19] = molecular target: T5, Mitogen-activated protein kinase kinase kinase kinase 2 (Homo sapiens); details: at 1 µM
# [20] = molecular target: Mitogen-activated protein kinase kinase kinase kinase 4 (Homo sapiens) (UniProt O95819); details: at 0.1 µM
# Sequence of Mitogen-activated protein kinase kinase kinase kinase 4 (Homo sapiens) (O95819 2-1239 limits assumed): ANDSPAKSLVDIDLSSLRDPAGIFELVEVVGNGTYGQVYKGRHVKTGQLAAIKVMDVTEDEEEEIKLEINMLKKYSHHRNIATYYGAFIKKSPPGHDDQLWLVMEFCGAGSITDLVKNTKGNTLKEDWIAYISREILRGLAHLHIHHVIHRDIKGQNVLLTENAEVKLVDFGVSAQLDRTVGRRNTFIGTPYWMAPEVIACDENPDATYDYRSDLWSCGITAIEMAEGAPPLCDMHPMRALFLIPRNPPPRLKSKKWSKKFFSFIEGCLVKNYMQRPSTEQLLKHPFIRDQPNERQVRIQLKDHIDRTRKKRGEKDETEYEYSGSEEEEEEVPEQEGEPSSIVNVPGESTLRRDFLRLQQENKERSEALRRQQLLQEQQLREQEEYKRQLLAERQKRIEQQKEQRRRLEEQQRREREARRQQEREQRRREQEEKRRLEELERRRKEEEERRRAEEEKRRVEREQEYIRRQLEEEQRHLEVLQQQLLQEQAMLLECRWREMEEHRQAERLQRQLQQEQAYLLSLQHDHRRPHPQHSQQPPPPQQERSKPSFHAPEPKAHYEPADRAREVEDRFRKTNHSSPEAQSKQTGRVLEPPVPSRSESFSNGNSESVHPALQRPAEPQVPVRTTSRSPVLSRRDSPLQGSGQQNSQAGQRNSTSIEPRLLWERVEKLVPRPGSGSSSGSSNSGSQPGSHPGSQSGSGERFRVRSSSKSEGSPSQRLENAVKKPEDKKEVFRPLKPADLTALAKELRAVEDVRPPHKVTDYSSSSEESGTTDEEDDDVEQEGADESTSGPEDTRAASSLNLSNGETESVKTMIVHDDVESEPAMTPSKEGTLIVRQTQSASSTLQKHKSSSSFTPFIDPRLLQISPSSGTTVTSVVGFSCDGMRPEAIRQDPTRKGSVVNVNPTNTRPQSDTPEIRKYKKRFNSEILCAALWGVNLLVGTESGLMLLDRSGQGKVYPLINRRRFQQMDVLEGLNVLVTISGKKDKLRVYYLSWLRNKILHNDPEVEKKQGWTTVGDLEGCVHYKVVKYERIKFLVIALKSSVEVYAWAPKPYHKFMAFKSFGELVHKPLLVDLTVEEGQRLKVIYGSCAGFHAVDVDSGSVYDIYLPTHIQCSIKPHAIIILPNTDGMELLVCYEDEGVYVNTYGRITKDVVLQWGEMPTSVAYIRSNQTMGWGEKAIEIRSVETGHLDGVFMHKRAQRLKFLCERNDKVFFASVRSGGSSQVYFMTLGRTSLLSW
# Sequence of Non-receptor tyrosine-protein kinase TYK2 (Homo sapiens) (P29597 whole entry): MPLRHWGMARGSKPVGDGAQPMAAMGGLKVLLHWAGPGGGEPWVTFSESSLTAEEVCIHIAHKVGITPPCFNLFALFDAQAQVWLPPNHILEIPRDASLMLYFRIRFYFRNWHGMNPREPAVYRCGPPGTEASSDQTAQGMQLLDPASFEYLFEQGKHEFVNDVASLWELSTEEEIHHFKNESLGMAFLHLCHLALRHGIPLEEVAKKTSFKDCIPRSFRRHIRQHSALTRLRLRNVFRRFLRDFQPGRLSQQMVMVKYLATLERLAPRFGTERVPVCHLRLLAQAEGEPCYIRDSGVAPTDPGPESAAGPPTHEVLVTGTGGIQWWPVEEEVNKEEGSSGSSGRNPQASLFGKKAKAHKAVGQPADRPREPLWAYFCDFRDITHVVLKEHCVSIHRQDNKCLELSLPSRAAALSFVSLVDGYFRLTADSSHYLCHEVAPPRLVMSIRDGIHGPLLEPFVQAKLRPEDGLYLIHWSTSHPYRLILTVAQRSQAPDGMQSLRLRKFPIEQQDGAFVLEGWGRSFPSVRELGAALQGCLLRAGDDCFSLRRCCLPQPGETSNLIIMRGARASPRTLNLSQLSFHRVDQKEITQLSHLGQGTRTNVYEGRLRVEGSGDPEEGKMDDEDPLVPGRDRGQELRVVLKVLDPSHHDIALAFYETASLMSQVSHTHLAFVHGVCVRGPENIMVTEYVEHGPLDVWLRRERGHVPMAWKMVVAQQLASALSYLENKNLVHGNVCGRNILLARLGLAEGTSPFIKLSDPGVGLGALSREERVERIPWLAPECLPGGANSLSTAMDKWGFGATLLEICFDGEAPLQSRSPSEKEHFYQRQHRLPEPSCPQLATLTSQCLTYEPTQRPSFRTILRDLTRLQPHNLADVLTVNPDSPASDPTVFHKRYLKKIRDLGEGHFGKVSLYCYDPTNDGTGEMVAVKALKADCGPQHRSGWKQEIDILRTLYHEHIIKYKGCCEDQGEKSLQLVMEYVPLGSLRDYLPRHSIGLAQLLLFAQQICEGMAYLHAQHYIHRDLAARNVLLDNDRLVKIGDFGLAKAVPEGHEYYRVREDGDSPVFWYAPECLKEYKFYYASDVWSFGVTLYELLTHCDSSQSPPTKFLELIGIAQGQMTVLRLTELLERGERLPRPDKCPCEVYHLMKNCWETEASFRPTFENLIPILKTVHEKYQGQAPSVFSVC
# Sequence of High affinity nerve growth factor receptor (Homo sapiens) (P04629 33-796 limits assumed): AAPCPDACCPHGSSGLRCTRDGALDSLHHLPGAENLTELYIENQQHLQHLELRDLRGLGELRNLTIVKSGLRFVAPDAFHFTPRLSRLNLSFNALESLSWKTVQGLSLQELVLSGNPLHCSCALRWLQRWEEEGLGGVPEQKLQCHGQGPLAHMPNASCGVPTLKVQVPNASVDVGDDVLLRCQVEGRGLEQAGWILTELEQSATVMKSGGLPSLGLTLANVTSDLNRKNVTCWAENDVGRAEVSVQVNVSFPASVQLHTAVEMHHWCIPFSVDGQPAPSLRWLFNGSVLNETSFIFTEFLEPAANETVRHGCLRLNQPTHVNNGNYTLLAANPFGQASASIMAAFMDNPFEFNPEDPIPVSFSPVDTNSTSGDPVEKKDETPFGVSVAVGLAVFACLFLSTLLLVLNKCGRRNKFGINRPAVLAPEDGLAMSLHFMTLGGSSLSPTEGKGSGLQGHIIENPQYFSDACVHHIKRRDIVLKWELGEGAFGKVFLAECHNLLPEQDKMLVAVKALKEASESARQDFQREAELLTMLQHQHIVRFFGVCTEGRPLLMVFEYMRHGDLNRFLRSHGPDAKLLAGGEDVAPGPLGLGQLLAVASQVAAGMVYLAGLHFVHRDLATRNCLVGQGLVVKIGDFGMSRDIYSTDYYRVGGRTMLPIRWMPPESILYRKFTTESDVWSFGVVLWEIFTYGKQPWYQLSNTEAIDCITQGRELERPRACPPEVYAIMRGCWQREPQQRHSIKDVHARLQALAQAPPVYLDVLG
# Sequence of BDNF/NT-3 growth factors receptor (Homo sapiens) (Q16620 32-822 limits assumed): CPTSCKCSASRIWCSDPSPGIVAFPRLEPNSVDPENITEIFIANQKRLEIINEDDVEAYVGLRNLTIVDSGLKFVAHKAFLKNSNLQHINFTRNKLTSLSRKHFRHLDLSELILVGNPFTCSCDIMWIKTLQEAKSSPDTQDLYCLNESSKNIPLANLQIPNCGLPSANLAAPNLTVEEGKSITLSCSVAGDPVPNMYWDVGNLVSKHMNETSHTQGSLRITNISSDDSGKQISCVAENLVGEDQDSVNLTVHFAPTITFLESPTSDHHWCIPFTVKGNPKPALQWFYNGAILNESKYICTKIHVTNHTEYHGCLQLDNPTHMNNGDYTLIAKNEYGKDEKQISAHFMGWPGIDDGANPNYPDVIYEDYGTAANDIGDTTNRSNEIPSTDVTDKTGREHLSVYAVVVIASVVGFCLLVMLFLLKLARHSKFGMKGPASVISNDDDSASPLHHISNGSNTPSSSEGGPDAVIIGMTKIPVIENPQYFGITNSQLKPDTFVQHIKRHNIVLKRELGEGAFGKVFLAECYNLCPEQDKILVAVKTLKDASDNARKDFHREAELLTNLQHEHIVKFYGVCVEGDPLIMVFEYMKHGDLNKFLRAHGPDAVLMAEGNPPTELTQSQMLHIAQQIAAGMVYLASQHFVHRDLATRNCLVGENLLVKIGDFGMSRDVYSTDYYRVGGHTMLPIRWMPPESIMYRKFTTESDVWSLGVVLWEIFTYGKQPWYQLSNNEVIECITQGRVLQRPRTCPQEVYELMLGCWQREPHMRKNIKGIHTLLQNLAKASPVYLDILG
# Sequence of NT-3 growth factor receptor (Homo sapiens) (Q16288 32-839 limits assumed): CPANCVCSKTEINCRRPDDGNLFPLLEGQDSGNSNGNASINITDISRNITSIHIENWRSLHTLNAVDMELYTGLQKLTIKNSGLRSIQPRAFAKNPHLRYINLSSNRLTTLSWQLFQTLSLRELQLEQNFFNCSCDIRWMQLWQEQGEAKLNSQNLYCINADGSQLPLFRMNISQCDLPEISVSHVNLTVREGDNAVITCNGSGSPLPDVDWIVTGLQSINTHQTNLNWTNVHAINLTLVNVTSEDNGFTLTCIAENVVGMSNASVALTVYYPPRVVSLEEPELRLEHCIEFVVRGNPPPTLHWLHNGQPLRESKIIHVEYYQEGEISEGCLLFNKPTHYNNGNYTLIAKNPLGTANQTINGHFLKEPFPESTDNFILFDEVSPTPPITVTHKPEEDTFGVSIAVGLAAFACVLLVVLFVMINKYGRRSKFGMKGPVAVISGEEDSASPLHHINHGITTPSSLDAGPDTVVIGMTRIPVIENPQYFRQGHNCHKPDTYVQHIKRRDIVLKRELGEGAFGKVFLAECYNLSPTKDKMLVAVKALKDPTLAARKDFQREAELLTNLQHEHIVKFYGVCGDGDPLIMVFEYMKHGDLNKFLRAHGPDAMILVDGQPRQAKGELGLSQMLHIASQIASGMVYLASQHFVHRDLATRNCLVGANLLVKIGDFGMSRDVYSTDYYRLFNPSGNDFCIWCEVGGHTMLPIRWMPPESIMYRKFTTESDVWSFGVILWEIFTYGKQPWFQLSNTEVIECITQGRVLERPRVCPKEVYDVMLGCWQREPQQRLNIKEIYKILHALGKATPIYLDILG
Compound,inhibition [1],inhibition [2],inhibition [3],inhibition [4],inhibition [5],inhibition [6],inhibition [7],inhibition [8],inhibition [9],inhibition [10],inhibition [11],inhibition [12],inhibition [13],inhibition [14],inhibition [15],inhibition [16],inhibition [17],inhibition [18],inhibition [19],inhibition [20]
CS(=O)(=O)CCNCc1ccc(-c2ccc3ncnc(Nc4ccc(OCc5ccccc5)c(Br)c4)c3c2)o1,0.51%,3%,4.04%,2%,1.45%,-5.68%,2.31%,-5.11%,10.2%,-1.23%,-1.79%,-1.52%,3.89%,-3.26%,1.56%,8.55%,16.4%,0.72%,0.4%,3.17%
O=C(Nc1n[nH]c2cc(-c3ccccc3)ccc12)C1CC1,4.46%,1.46%,6.76%,0.77%,7.68%,8.18%,17.7%,-4.71%,6.67%,1.71%,13.2%,4.05%,3.92%,0.96%,9.67%,4.04%,19.9%,1.56%,4.2%,33.6%
Fc1ccc(-c2nc3n(c2-c2ccncc2)CCS3)cc1,1.45%,2.62%,0.16%,2.96%,3.11%,-0.13%,-0.14%,-8.34%,9.6%,-1.28%,1.43%,-0.42%,2.92%,-1.97%,13.6%,1.88%,6.87%,1.36%,6.73%,5.82%
COc1ccc(C2=C(N3CCc4ccccc43)C(=O)NC2=O)cc1,3.66%,3.2%,2.97%,3.23%,3.14%,3.28%,4.15%,-3.26%,5.34%,1.27%,12.5%,0.57%,5.83%,1.68%,-3.65%,4.19%,10.4%,0.85%,4.95%,6.97%
C#Cc1cccc(Nc2ncnc3ccc(OCCCCNCCS(C)(=O)=O)cc23)c1,1.9%,3.91%,2.28%,3.6%,4.94%,5.2%,7.94%,-6.6%,9.83%,-1.65%,-0.05%,-2.61%,2.47%,-2.83%,-5.69%,23.4%,75.4%,1.44%,5.3%,5.65%
COc1cc(C)c(N(C)C(=O)CN(C)C)cc1Nc1nc(Nc2cccc(F)c2C(N)=O)c2cc[nH]c2n1,1.31%,0.94%,-2.87%,1.87%,-1.19%,-1.41%,-0.09%,0.02%,25.7%,-0.3%,-1.19%,-3.04%,-0.55%,-3.75%,4.56%,1.37%,2.05%,2.17%,3.67%,0.4%
NC(=O)c1ccc(Oc2nccc(-c3c(-c4ccc(F)cc4)ncn3C3CCNCC3)n2)cc1,5.13%,4.3%,5.18%,3.1%,4.93%,8.98%,6.85%,-1.79%,12.5%,3.58%,2.99%,2.63%,3.74%,2.2%,0.43%,7.75%,8.82%,-0.61%,1.55%,1.45%
CCN(CC)Cc1ccc(Nc2nccc(-c3cnn4ncccc34)n2)cc1,12.1%,4.49%,7.47%,2.83%,5.86%,0.47%,1.91%,-7.84%,29.4%,4.39%,34.3%,27.5%,63.7%,38%,84.6%,7.37%,18%,3.21%,21.2%,5.41%
COC(=O)Nc1nc2ccc(Sc3ccc(NC(=O)Nc4cc(C(F)(F)F)ccc4F)cc3)cc2[nH]1,83%,15.1%,71.8%,15.5%,69.5%,3.58%,4.98%,-0.72%,8.33%,1.16%,7.64%,0.96%,8.08%,1.09%,6.4%,18.9%,72.7%,7.11%,27.5%,5%
c1ccc(-c2n[nH]cc2-c2ccnc(-c3ccc(OCCN4CCOCC4)cc3)c2)nc1,-0.7%,0.05%,0.41%,1.29%,3.05%,5.88%,6.57%,4.24%,0.86%,0.43%,7.41%,7.03%,11.9%,5.43%,18.2%,3.53%,6.24%,6.4%,7.48%,28.6%
CCS(=O)(=O)c1ccc(OC)c(Nc2ncc(-c3ccccc3Cl)o2)c1,5.58%,1.97%,8.35%,3.33%,12.5%,1.52%,10.3%,-3.24%,9.34%,1.49%,10.9%,-1.57%,5.12%,1.38%,-2.79%,2.59%,6.5%,0.68%,5.1%,4.85%
NS(=O)(=O)c1ccc(N/N=C2\C(=O)Nc3ccc(-c4cnco4)cc32)cc1,36.1%,9.38%,46.4%,13.3%,51.9%,-3.23%,0.12%,-0.2%,52.8%,1.82%,33.1%,-2.59%,1.73%,-3.12%,11.5%,2.55%,8.33%,1.49%,4.85%,65.1%
O=C1NC(=O)C(c2cccc(Cl)c2)=C1Nc1ccc(Cl)c(C(=O)O)c1,-0.54%,0.88%,1.89%,1.02%,2.72%,2.81%,2.53%,-0.74%,9.31%,2.92%,8.62%,0.94%,8.32%,5.84%,-0.75%,4.75%,6.92%,0.39%,2.05%,2.67%
CN(c1ccc(NC(=O)Nc2c(Cl)cccc2Cl)cc1)c1ccnc(Nc2cccc(CS(C)(=O)=O)c2)n1,68.7%,30.1%,55.4%,31.7%,88.6%,9.28%,21.1%,-2.98%,19.4%,73.9%,97.6%,76.4%,84.2%,,104%,90.8%,86.5%,11.5%,32.9%,34.3%
CCc1nccc2c1nc(-c1nonc1N)n2CC,,3.6%,-1.57%,0.15%,-0.85%,3.63%,7.06%,1.46%,2.94%,2.35%,11.2%,1.28%,5.03%,0.67%,5.21%,-0.01%,3.09%,2.12%,2.26%,2.56%
